# Test results published in the supplement of paper PMC8728848.
# This excerpt belongs to a sample that is enriched for the strongest signals.
# Tests used:
# Experiment in all cases: glycan array binding signal (z-score within array); higher = stronger binding
# [1] = test system: Gal(b1-4)GlcNAc(b1-3)Gal(b1-4)GlcNAc(b1-3)Gal(b1-4)GlcNAc(b1-3)Gal(b1-4)GlcNAc(b1-2)Man(a1-3)[Gal(b1-4)GlcNAc(b1-3)Gal(b1-4)GlcNAc(b1-3)Gal(b1-4)GlcNAc(b1-3)Gal(b1-4)GlcNAc(b1-2)Man(a1-6)]Man(b1-4)GlcNAc(b1-4)[Fuc(a1-6)]GlcNAc; conditions: glycan notation: IUPAC condensed, linker removed; mutation: R125K
# Procedure, shortened: (§1)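 Columns mapping to the same glycan were averaged after glycan names were converted to IUPAC-condensed notation. The data come from 3228 arrays in the Consortium for Functional Glycomics database, limited to those with an available protein sequence. Binding is reported as a within-array Z-score averaged across arrays of one protein sequence and across linkers.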
# [2] = test system: Gal(b1-4)GlcNAc(b1-3)Gal(b1-4)GlcNAc(b1-3)Gal(b1-4)GlcNAc(b1-3)Gal(b1-4)GlcNAc(b1-3)Gal(b1-4)GlcNAc(b1-2)Man(a1-3)[Gal(b1-4)GlcNAc(b1-3)Gal(b1-4)GlcNAc(b1-3)Gal(b1-4)GlcNAc(b1-3)Gal(b1-4)GlcNAc(b1-3)Gal(b1-4)GlcNAc(b1-2)Man(a1-6)]Man(b1-4)GlcNAc(b1-4)GlcNAc; conditions: glycan notation: IUPAC condensed, linker removed
# Procedure, shortened: as §1
# [3] = test system: Gal(b1-4)GlcNAc(b1-3)Gal(b1-4)GlcNAc(b1-3)[Gal(b1-4)GlcNAc(b1-3)Gal(b1-4)GlcNAc(b1-6)]GalNAc; conditions: glycan notation: IUPAC condensed, linker removed
# Procedure, shortened: as §1
# [4] = test system: Gal(b1-4)GlcNAc(b1-3)[GlcNAc(b1-6)]Gal(b1-4)GlcNAc; conditions: glycan notation: IUPAC condensed, linker removed
# Procedure, shortened: as §1
# [5] = test system: Gal(b1-4)GlcNAc(b1-3)Gal(b1-4)GlcNAc; conditions: glycan notation: IUPAC condensed, linker removed
# Procedure, shortened: as §1
# [6] = test system: Gal(b1-4)GlcNAc(b1-3)Gal(b1-4)[Fuc(a1-3)]GlcNAc(b1-3)Gal(b1-4)[Fuc(a1-3)]GlcNAc; conditions: glycan notation: IUPAC condensed, linker removed
# Procedure, shortened: as §1
# [7] = test system: Gal(b1-4)GlcNAc(b1-3)GalNAc; conditions: glycan notation: IUPAC condensed, linker removed
# Procedure, shortened: as §1
# [8] = test system: Gal(b1-4)GlcNAc(b1-3)[Gal(b1-4)GlcNAc(b1-6)]Gal(b1-4)GlcNAc; conditions: glycan notation: IUPAC condensed, linker removed
# Procedure, shortened: as §1
# [9] = test system: Gal(b1-4)GlcNAc(b1-6)Gal(b1-4)GlcNAc; conditions: glycan notation: IUPAC condensed, linker removed
# Procedure, shortened: as §1
# Chain of PILRa (Mus musculus), Q2YSF3 (Q2YSF3 entry or part of it): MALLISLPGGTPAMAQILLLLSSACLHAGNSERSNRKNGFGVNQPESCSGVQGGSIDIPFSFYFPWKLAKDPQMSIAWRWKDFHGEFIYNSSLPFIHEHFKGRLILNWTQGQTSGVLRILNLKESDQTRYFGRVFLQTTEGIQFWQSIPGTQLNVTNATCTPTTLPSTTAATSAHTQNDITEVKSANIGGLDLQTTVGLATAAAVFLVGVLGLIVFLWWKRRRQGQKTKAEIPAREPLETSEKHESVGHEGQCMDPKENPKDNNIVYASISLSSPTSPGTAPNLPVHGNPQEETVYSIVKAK
# Chain of wLAT-1A (Homo sapiens), Q01650 (Q01650 whole entry): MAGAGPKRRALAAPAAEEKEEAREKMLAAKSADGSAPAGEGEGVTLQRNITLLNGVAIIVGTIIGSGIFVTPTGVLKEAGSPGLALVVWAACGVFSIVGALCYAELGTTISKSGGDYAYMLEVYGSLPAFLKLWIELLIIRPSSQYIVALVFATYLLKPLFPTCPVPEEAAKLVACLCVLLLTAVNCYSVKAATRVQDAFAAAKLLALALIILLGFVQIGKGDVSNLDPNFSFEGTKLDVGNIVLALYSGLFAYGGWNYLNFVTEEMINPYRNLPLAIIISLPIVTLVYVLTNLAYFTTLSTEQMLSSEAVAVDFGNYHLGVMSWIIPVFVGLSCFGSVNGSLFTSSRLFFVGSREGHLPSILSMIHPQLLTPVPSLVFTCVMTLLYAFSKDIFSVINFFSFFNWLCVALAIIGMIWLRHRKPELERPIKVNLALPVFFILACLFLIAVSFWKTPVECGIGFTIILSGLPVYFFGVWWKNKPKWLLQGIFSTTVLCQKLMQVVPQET
# Chain of Neurocan (Homo sapiens), O14594 (O14594 other isoform, or with tags, fused parts or gaps): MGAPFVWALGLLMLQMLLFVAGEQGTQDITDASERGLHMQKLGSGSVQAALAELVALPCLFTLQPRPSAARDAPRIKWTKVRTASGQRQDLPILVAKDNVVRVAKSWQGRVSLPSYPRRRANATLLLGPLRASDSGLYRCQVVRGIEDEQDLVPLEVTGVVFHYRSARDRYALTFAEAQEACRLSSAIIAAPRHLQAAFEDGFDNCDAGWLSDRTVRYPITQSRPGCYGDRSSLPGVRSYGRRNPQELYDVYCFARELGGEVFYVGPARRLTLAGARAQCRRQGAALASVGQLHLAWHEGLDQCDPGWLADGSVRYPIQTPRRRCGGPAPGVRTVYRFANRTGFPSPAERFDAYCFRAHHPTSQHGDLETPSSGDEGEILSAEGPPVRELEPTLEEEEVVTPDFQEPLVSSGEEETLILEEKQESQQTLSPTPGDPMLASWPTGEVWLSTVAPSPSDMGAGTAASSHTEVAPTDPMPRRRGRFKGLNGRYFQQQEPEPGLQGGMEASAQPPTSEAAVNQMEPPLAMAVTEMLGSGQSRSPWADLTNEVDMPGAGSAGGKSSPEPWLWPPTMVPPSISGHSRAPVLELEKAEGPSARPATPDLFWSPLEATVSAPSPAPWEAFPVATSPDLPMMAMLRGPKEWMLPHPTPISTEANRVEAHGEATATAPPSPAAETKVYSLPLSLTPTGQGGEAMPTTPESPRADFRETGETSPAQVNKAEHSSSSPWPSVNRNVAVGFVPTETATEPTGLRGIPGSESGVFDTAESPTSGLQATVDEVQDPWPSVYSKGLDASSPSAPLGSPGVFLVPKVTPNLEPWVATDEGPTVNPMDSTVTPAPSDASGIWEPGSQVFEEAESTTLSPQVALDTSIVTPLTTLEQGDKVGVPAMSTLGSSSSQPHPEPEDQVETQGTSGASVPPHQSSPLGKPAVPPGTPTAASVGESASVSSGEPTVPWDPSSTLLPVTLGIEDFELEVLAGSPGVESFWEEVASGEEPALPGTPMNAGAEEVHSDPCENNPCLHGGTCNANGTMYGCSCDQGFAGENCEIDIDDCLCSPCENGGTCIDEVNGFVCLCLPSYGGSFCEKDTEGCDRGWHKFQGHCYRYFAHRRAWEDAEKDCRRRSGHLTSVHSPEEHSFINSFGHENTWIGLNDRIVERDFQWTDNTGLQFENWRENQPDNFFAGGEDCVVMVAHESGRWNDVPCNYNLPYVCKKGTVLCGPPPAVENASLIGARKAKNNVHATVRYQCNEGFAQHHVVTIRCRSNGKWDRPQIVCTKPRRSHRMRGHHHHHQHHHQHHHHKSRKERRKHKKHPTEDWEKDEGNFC
# Chain of CHI3L1 (Homo sapiens), P36222 (P36222 whole entry): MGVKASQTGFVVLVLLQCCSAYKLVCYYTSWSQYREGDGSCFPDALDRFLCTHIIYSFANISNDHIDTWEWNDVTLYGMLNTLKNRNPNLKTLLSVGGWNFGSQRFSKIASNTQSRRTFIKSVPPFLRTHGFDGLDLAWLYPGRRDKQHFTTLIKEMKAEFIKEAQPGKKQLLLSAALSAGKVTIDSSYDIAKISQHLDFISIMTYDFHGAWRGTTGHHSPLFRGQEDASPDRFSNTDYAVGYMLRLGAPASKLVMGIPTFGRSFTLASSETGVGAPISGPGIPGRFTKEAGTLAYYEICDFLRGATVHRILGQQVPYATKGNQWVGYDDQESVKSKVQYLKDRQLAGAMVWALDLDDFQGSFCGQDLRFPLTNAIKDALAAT
# Chain of PILRb (Mus musculus), Q2YSF2 (Q2YSF2 entry or part of it): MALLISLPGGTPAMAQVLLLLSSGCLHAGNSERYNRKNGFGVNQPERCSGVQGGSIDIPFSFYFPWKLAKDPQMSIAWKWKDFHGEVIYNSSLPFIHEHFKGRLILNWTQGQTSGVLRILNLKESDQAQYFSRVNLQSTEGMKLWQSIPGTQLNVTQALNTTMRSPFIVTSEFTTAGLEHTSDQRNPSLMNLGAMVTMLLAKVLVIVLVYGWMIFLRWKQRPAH
# Chain of Avaren (Actinomycete K97) (chain, as listed by the source): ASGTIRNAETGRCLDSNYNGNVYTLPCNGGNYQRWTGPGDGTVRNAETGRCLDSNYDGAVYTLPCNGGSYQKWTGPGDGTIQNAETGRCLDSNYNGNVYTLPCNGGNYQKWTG
# Chain of 6RG (Lolium perenne) (chain, as listed by the source): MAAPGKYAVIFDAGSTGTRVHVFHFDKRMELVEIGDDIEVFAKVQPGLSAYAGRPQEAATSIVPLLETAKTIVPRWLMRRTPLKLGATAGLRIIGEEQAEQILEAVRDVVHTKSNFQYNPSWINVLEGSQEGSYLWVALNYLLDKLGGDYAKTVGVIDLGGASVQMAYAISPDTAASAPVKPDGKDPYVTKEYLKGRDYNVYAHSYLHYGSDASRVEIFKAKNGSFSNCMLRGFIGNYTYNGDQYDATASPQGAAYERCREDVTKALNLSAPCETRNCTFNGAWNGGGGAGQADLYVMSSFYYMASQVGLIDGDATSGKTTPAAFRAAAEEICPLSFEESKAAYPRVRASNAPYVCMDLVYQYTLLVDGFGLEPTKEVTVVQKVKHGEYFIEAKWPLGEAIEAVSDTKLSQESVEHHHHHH
# Chain of Regenerating Gene IV (Homo sapiens), Q9BYZ8 (Q9BYZ8 whole entry, looked up): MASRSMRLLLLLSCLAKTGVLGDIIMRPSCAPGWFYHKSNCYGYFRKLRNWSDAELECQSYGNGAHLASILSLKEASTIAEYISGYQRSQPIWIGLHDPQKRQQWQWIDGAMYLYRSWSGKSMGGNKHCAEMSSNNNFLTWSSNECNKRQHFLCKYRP
# Chain of Aggrecan (Rattus norvegicus), NP_071526 (chain, as listed by the source): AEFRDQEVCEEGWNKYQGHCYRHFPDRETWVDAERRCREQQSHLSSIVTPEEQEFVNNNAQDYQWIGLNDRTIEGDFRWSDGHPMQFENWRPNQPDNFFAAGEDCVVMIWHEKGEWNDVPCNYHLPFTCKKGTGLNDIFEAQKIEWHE
substance,measurement,setting,value
"Siglec-8 (Homo sapiens), Q9NYZ4",glycan array binding signal (z-score),[1],0.321
same,glycan array binding signal (z-score),[2],0.483
same,glycan array binding signal (z-score),[3],0.455
same,glycan array binding signal (z-score),[4]; mutation: R125K,-0.502
Avaren (Actinomycete K97),glycan array binding signal (z-score),[3],-0.016
"wLAT-1A (Homo sapiens), Q01650",glycan array binding signal (z-score),[5],-0.343
"Neurocan (Homo sapiens), O14594",glycan array binding signal (z-score),[6],-0.779
6RG (Lolium perenne),glycan array binding signal (z-score),[6],-0.329
"Regenerating Gene IV (Homo sapiens), Q9BYZ8",glycan array binding signal (z-score),[7],1.48
"PILRb (Mus musculus), Q2YSF2",glycan array binding signal (z-score),[8],-0.023
"Aggrecan (Rattus norvegicus), NP_071526",glycan array binding signal (z-score),[8],-0.184
"PILRa (Mus musculus), Q2YSF3",glycan array binding signal (z-score),[4],-0.283
same,glycan array binding signal (z-score),[9],-0.231
"CHI3L1 (Homo sapiens), P36222",glycan array binding signal (z-score),[9],-0.141
